Compound activity as filed in PubChem BioAssay.
The list is not random: actives were taken first. Their share in the collection is about 3.9%.
GALK inhibitor: blocks human galactokinase activity; P51570; Purified GALK, Kinase-Glo residual ATP luminescence; Potency, µM (series often up to 57.5 µM), usual class: inhibitors; 270,000 compounds, 0.007% hits; AID 1868
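5 nM enzyme, 35 uM ATP, 100 uM galactose, 20 mM HEPES pH8.0, 5 mM MgCl2; 1 h RT; residual ATP by Kinase-Glo Plus luminescence, qHTS format.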
USP2a block: blocks human ubiquitin-specific protease USP2a; USP2 core, Ub-CHOP2 coupled fluorogenic reporter, 485/531; 330,000 compounds, 0.01% hits; Potency, µM (series often up to 38.3 µM), actives largely listed as inhibitors
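USP2 core (10nM final) preincubated 30min RT with compound in 20mM Tris-HCl pH 8.0, 2mM CaCl2, 2mM beta-mercaptoethanol, 0.05% CHAPS; 25nM Ub-CHOP2 plus 25nM reporter substrate added, fluorescence (Ex485/Em531) read after 60min.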
D1 PAM: enhances dopamine response at the human D1 receptor. P21728. HEK293 TREx D1 cells, calcium flux, dopamine EC20 potentiation. potentiation, % at 10 µM. 360,000 compounds, 0.036% hits; in the data active = potentiation above about 30%
D1 ag: activates the human D1 dopamine receptor. HEK293 T-REx D1 cells, calcium flux, agonist mode. activation, % at 2 µM. 360,000 compounds, 1% hits. AID 504660; in the data active = activation above about 30%
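Inducible HEK293 T-REx D1 cells, force-coupled to calcium signalling, were plated at 4000 cells/well with tetracycline and held overnight at 30 C. After no-wash calcium dye loading, compound-evoked calcium rise over 180 s flagged agonists.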
D1 antagonist: human D1 dopamine receptor antagonism. P21728. HEK293 TREx D1 cells, calcium flux, dopamine EC80; hits give low values. activity change, negative = inhibition, % at 10 µM. 360,000 compounds, 3.2% hits. AID 504652; in the data active = activity change below about -30%
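Using tetracycline-induced force-coupled D1 Hek293 cells and a calcium dye, signals were followed for 180 s after compound, then for 180 s after EC80 dopamine, to detect inhibitors.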
Eya2 inh: Eya2 (human) phosphatase inhibition; AID 488837; 330,000 compounds, 0.006% hits; Potency, µM (titrated, usually from 76.9 µM), most hits filed as inhibitors; recombinant Eya2, OMFP fluorescence dephosphorylation (OMFP is methylfluorescein phosphate); O00167
Target sequence (O00167 whole entry, looked up): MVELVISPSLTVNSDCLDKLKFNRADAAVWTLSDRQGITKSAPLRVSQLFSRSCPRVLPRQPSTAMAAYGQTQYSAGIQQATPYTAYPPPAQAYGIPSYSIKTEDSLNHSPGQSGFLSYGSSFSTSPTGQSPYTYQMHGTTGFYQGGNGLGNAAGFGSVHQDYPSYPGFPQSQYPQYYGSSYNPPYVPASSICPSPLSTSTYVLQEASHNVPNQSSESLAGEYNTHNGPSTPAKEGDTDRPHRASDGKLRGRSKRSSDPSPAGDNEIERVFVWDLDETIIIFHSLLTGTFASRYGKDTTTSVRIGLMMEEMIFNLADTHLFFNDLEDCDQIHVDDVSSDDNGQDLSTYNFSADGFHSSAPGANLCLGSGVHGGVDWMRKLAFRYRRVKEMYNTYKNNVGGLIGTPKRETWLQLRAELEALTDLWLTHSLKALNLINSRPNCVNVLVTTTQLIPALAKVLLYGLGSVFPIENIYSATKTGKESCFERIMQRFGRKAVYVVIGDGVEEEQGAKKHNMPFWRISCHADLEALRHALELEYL
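Eya2 protein (added as 0.2 uM solution) was preincubated with compound for 10 min at ambient temperature in 50 mM HEPES pH 7.5, 50 mM NaCl, 5 uM MgCl2, 0.05% BSA, 1 mM DTT. OMFP (added at 50 uM) then reacted 10 min; fluorescence read at 485/525 nm.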
Large screens that a line does not name were inactive; ! = a repeat was not active. Unless noted, calls follow the shape of the dose curve; as a rule, active = well fitted inhibition curve with a large enough effect; inconclusive = small, poorly fitted or top-dose-only effect, or effect the other way; inactive = flat fitted curve, though single readings scatter.

CCOC(=O)C1=NN(C(=O)c2ccc(C)cc2)C(O)(c2ccc(Cl)cc2)C1 (configuration not stated)	D1 ag 158
COc1ccc(OC)c(S(=O)(=O)N(C)CC(=O)Nc2ccccc2OC)c1	D1 antagonist -81.8 (no result: USP2a block, Eya2 inh)
c1ccc(CN2CCC(Nc3ncnc4sccc34)CC2)cc1	none
Cc1nc2[nH]onc2c2nccc(=O)c12	D1 antagonist -39
COc1ccccc1N/C(N)=N/c1nc(CSc2nc3ccccc3s2)cc(=O)[nH]1	D1 antagonist -31
FC(F)(F)c1cccc(NC(=S)N2CCN(c3cccc(C(F)(F)F)c3)CC2)c1	none
COc1cccc(-n2c(SCC(=O)NCC3CCCO3)nc3c(c2=O)SCC3)c1 (configuration not stated)	none
CCc1c(C)sc2c1CCN(Cc1ccccc1)C2c1ccccc1 (configuration not stated)	none (no result: GALK inhibitor, USP2a block, Eya2 inh)
CN(C)c1ccc(CNC(=O)CN(C)S(=O)(=O)c2cccc3cccnc23)cc1	D1 antagonist -66.0 (no result: D1 PAM)
Cc1ccccc1CNC(=O)c1ccccc1NC(=O)c1nsc2ccccc12	none (no result: GALK inhibitor, USP2a block, Eya2 inh)
CCN(CC)Cc1c(O)ccc2c1O/C(=C\C=C\c1ccccc1)C2=O	USP2a block inconclusive, D1 ag 49
CCC(=O)Nc1ccc(N2CCN(Cc3ccccc3)CC2)cc1	none
CCc1cccc(NC(=O)Nc2ccc3c(c2)N(C)C(=O)c2ccccc2S3)c1	D1 antagonist -39 (no result: GALK inhibitor, USP2a block, Eya2 inh)
COc1ccc(CC(=O)c2ccc(OC)c(OC)c2C)cc1OC	D1 antagonist -34
COC(=O)c1ccc(CNC(=O)c2ccc(NS(=O)(=O)c3ccc4[nH]c(=O)[nH]c4c3)cc2)cc1	none (no result: GALK inhibitor)
CSc1ccc(CN2CCN(C3CCCC3)C(CCO)C2)cc1 (configuration not stated)	none
Cc1ccccc1NC(=O)COC(=O)Cc1ccsc1	D1 antagonist -31
COc1ccc(NC(=O)Cn2ccn(-c3ccccc3)c(=O)c2=O)cc1	none (no result: GALK inhibitor, USP2a block, Eya2 inh)
Cc1c(C(=O)NCc2ccccn2)oc2ccc(Br)cc12	none (no result: GALK inhibitor)
CCOC(=O)C(Cc1ccccc1)C(=O)Nc1ccc(NC(=O)C(Cc2ccccc2)C(=O)OCC)cc1 (configuration not stated)	none
O=C(c1ccccc1)N1CCCC(c2nc3c(nnn3Cc3ccc(F)cc3F)c(=O)[nH]2)C1 (configuration not stated)	none (no result: GALK inhibitor, USP2a block, Eya2 inh)
CN(C(=O)CC1C(=O)NCCN1Cc1ccoc1)C1CCOCC1 (configuration not stated)	none
CCCC(=O)Nc1cccc(NC(=O)c2ccc(C)c([N+](=O)[O-])c2)c1	D1 antagonist -34
CC1(c2cccc(Br)c2)NC(=O)N(CC(=O)Nc2ccc(S(N)(=O)=O)cc2)C1=O (configuration not stated)	none
Cc1noc(C)c1CSCC(=O)N(C)CC(=O)Nc1ccc(Cl)cc1	D1 antagonist -44
CCCS(=O)(=O)c1nc(S(=O)(=O)c2ccc(C)cc2)c(N(CC)CC)s1	none (no result: GALK inhibitor, USP2a block, Eya2 inh)
CCCOc1ccc(C(=O)NNC(=S)NC(=O)CC)cc1	D1 antagonist -71.3 (no result: GALK inhibitor)
COCCN(C(=O)c1cccc(-n2cnnn2)c1)c1c(N)n(CC(C)C)c(=O)[nH]c1=O	D1 antagonist -40 (no result: GALK inhibitor)
CCOC(=O)C(Cc1ccccc1)NS(=O)(=O)c1ccc(NC(C)=O)cc1 (configuration not stated)	D1 antagonist -31
Cc1c(C(C)C)c(=O)n(-c2ccc(S(=O)(=O)NC3CCCCC3)cc2)n1C	D1 antagonist -52
O=C(NCCCn1ccnc1)c1ccc2ccccc2c1	D1 antagonist -37
CCC1CN(S(=O)(=O)c2cc(-c3onc(C)c3C)ccc2C)c2cc(Cl)ccc2O1 (configuration not stated)	none (no result: GALK inhibitor, USP2a block, Eya2 inh)
COc1ccc(-n2nc(C(=O)N(C)c3cc(C)ccc3C)c3c4ccccc4n(C)c3c2=O)cc1Cl	none (no result: GALK inhibitor, USP2a block, Eya2 inh)
Cc1ccccc1NC(=S)N(CCN1CCCCCC1)Cc1cccs1	none
COc1ccc(NC(=O)CN(C)S(=O)(=O)c2ccc3[nH]c4c(c3c2)CCCC4)cc1Cl	none (no result: GALK inhibitor, USP2a block, Eya2 inh)
Cn1c(-c2ccc(Cl)nc2)nc2cc(Cl)ccc21	D1 antagonist -33
COc1ccc(OC)c(CN2CCN(c3ccccc3OC)CC2)c1	none
Cc1csc(CNc2ncnc3ccc(-c4ccoc4)cc23)c1	D1 antagonist -63! (no result: GALK inhibitor)
COc1cccc(CNS(=O)(=O)c2ccc3c(c2)N(C(C)=O)CCO3)c1	D1 antagonist -90
CCn1c(/C=C/c2c[nH]c3ccccc23)nc2ccccc2c1=O	none
CN[C@H]1CC[C@@H](c2ccc(Cl)c(Cl)c2)c2ccccc21	D1 ag 45, D1 antagonist -34!
Cc1sc2ncnc(N/N=C/c3cccc(O)c3)c2c1C	none
COc1cc(CN(C(=O)c2ccc(C)cc2)C2CCS(=O)(=O)C2)cc(OC)c1OC (configuration not stated)	D1 antagonist -30 (no result: GALK inhibitor, USP2a block, Eya2 inh)
COc1ccccc1NC(=O)c1oc2ccccc2c1NC(=O)c1ccccc1C(F)(F)F	none (no result: GALK inhibitor, USP2a block, Eya2 inh)
CCOC(=O)Cc1csc(NC(=O)NC2(C(F)(F)F)Oc3cc(Cl)c(Cl)cc3O2)n1	D1 ag 35
COc1ccc(NC(=O)c2ccc(COc3ccccc3)o2)c(OC)c1	D1 antagonist -31
COc1ccc(Nc2nc3cc(Cl)c(Cl)cc3n3cnnc23)cc1Cl	none (no result: GALK inhibitor, USP2a block, Eya2 inh)
CCOC(=O)c1nn(-c2ccc(C)cc2)c(=O)cc1OCC(=O)Nc1cccc(OC)c1	D1 antagonist -58 (no result: GALK inhibitor)
O=C(CSc1ncnc2c1cnn2-c1ccccc1)NC1CCCC1	D1 antagonist -91 (no result: GALK inhibitor)
O=C(Cc1ccccc1)Nc1ccc(N2CCCC2)cc1	none
O=C(NC(NC(=S)Nc1ccc(Cl)c(Cl)c1)C(Cl)(Cl)Cl)c1ccco1 (configuration not stated)	none (no result: D1 PAM, D1 ag, D1 antagonist)
CCCn1c(=N)c(S(=O)(=O)c2ccccc2)cc2c(=O)n3ccccc3nc21	none
COc1ccccc1N1CCN(CC(O)COc2ccc(Cl)c(C)c2)CC1 (configuration not stated)	D1 antagonist -31 (no result: GALK inhibitor, USP2a block, Eya2 inh)
COc1cccc(-n2nnc(S(=O)(=O)c3ccc(C)cc3)c2N)c1	D1 antagonist -36
O=C(COc1ccccc1Cl)NC(=S)Nc1ccc(CN2CCOCC2)cc1	none (no result: GALK inhibitor)
CNS(=O)(=O)c1ccc(Oc2ccc(S(=O)(=O)NC)cc2)cc1	D1 antagonist -44
